Experimental data published in PubChem BioAssay AID1159580 (chemical genetic matrix, 2015).
The whole screen tested about 5,500 compounds, of which about 2,000 (36%) were called active. Roughly 18% stayed inconclusive and do not appear here. Cut-off read from the data, not from the text of the source: active = normalized growth mostly below about 0.91 (no sharp cut-off); inconclusive = no clear call, values can overlap the other calls; inactive = mostly above about 0.92. Some of the results follow.

Test: chemical genetic growth profiling, strain panel (AID 1159580);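 note: tested at 20 µM; growth read once vehicle control cultures reached saturation at 30 °C; 1 = growth at the plate median or of vehicle wells; lower values mean less growth of the strain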
Conditions: growth OD

Measured: normalized growth

COc1ccc(-c2cc(C(F)F)nn2-c2ccc(S(N)(=O)=O)cc2)cc1F
inactive: S. cerevisiae deletion strains, locus YJR075W, strain HOC1, hits give low values 1.01 | S. cerevisiae deletion strains, locus YKL009W, strain mrt4, hits give low values 1.02 | S. cerevisiae deletion strains, locus YKL068W, hits give low values 1 | S. cerevisiae deletion strains, locus YKL085W, strain MDH1 (second series), hits give low values 1 | S. cerevisiae deletion strains, locus YKL085W, strain MDH1, hits give low values 1 | S. cerevisiae deletion strains, locus YKL160W, strain elf1, hits give low values 0.995 | S. cerevisiae deletion strains, locus YKL190W, strain CNB1, hits give low values 1 | S. cerevisiae deletion strains, locus YKR001C, strain vps1, hits give low values 1.01 | S. cerevisiae deletion strains, locus YKR026C, strain gcn3, hits give low values 1 | S. cerevisiae deletion strains, locus YKR091W, strain srl3, hits give low values 1.01 | S. cerevisiae deletion strains, locus YLL001W, strain dnm1, hits give low values 0.994 | S. cerevisiae deletion strains, locus YLL026W, hits give low values 1 | S. cerevisiae deletion strains, locus YLL041C, strain sdh2, hits give low values 1.01 | S. cerevisiae deletion strains, locus YLR027C, strain aat2, hits give low values 1 | S. cerevisiae deletion strains, locus YLR039C, strain RIC1, hits give low values 1.01 | S. cerevisiae deletion strains, locus YLR058C, strain SHM2, hits give low values 1.01 | S. cerevisiae deletion strains, locus YLR102C, strain apc9, hits give low values 1.01 | S. cerevisiae deletion strains, locus YLR113W, strain HOG1, hits give low values 1.05 | S. cerevisiae deletion strains, locus YLR221C, strain rsa3, hits give low values 1 | S. cerevisiae deletion strains, locus YLR258W, strain gsy2, hits give low values 1.01 | S. cerevisiae deletion strains, locus YLR262C, strain YPT6 (second series), hits give low values 1.01 | S. cerevisiae deletion strains, locus YLR262C, strain YPT6, hits give low values 0.992 | S. cerevisiae deletion strains, locus YLR268W, strain sec22, hits give low values 0.992 | S. cerevisiae deletion strains, locus YLR320W, strain mms22, hits give low values 0.962 | S. cerevisiae deletion strains, locus YLR330W, strain CHS5, hits give low values 1.01 | S. cerevisiae deletion strains, locus YLR342W, strain FKS1 (second series), hits give low values 1.08 | S. cerevisiae deletion strains, locus YLR342W, strain FKS1, hits give low values 0.991 | S. cerevisiae deletion strains, locus YLR357W, strain rsc2, hits give low values 0.995 | S. cerevisiae deletion strains, locus YLR370C, strain arc18, hits give low values 1.02 | S. cerevisiae deletion strains, locus YLR371W, strain rom2, hits give low values 1.03 | S. cerevisiae deletion strains, locus YLR384C, strain iki3, hits give low values 1 | S. cerevisiae deletion strains, locus YLR418C, strain cdc73, hits give low values 0.951 | S. cerevisiae deletion strains, locus YML016C, strain PPZ1, hits give low values 1 | S. cerevisiae deletion strains, locus YML032C, strain rad52, hits give low values 1.05 | S. cerevisiae deletion strains, locus YML120C, strain ndi1, hits give low values 0.999 | S. cerevisiae deletion strains, locus YML124C, strain tub3, hits give low values 1.01 | S. cerevisiae deletion strains, locus YMR058W, strain fet3, hits give low values 0.995 | S. cerevisiae deletion strains, locus YMR078C, strain ctf18, hits give low values 1.02 | S. cerevisiae deletion strains, locus YMR125W, strain sto1, hits give low values 1.02 | S. cerevisiae deletion strains, locus YMR129W, hits give low values 1.01 | S. cerevisiae deletion strains, locus YMR205C, strain PFK2, hits give low values 0.976 | S. cerevisiae deletion strains, locus YMR223W, strain ubp8, hits give low values 1.04 | S. cerevisiae deletion strains, locus YMR231W, strain pep5, hits give low values 1 | S. cerevisiae deletion strains, locus YMR263W, strain SAP30, hits give low values 0.996 | S. cerevisiae deletion strains, locus YMR307W, strain GAS1, hits give low values 1.04 | S. cerevisiae deletion strains, locus YNL067W, strain RPL9B, hits give low values 0.996 | S. cerevisiae deletion strains, locus YNL071W, strain lat1, hits give low values 0.996 | S. cerevisiae deletion strains, locus YNL128W, strain TEP1, hits give low values 1 | S. cerevisiae deletion strains, locus YNL153C, strain GIM3, hits give low values 0.982 | S. cerevisiae deletion strains, locus YNL183C, strain NPR1, hits give low values 1 | S. cerevisiae deletion strains, locus YNL209W, strain ssb2, hits give low values 1.01 | S. cerevisiae deletion strains, locus YNL233W, strain BNI4, hits give low values 1.01 | S. cerevisiae deletion strains, locus YNL248C, strain rpa49, hits give low values 0.996 | S. cerevisiae deletion strains, locus YNL250W, strain rad50, hits give low values 1.02 | S. cerevisiae deletion strains, locus YNL271C, strain bni1, hits give low values 1.02 | S. cerevisiae deletion strains, locus YNL298W, strain CLA4, hits give low values 1.02 | S. cerevisiae deletion strains, locus YNL307C, strain MCK1, hits give low values 1.03 | S. cerevisiae deletion strains, locus YNL322C, strain KRE1 (second series), hits give low values 1 | S. cerevisiae deletion strains, locus YNL322C, strain KRE1, hits give low values 1 | S. cerevisiae deletion strains, locus YNR049C, strain mso1, hits give low values 1.01 | S. cerevisiae deletion strains, locus YNR052C, strain pop2, hits give low values 1.03 | S. cerevisiae deletion strains, locus YOL006C, strain TOP1, hits give low values 1.02 | S. cerevisiae deletion strains, locus YOL012C, strain htz1 1.3 | S. cerevisiae deletion strains, locus YOL147C, strain pex11, hits give low values 1.01 | S. cerevisiae deletion strains, locus YOR001W, strain rrp6, hits give low values 1.01 | S. cerevisiae deletion strains, locus YOR061W, strain CKA2, hits give low values 1 | S. cerevisiae deletion strains, locus YOR069W, strain VPS5, hits give low values 1 | S. cerevisiae deletion strains, locus YOR070C, strain gyp1, hits give low values 1 | S. cerevisiae deletion strains, locus YOR080W, strain dia2, hits give low values 0.99 | S. cerevisiae deletion strains, locus YOR083W, strain WHI5, hits give low values 0.989 | S. cerevisiae deletion strains, locus YOR106W, strain vam3, hits give low values 0.993 | S. cerevisiae deletion strains, locus YOR136W, strain idh2, hits give low values 1.02 | S. cerevisiae deletion strains, locus YOR144C, strain elg1, hits give low values 1.01 | S. cerevisiae deletion strains, locus YOR184W, strain ser1, hits give low values 1.05 | S. cerevisiae deletion strains, locus YOR231W, strain MKK1, hits give low values 1.04 | S. cerevisiae deletion strains, locus YOR265W, strain rbl2, hits give low values 1.01 | S. cerevisiae deletion strains, locus YOR270C, strain vph1, hits give low values 0.976 | S. cerevisiae deletion strains, locus YOR290C, strain snf2, hits give low values 1.01 | S. cerevisiae deletion strains, locus YOR316C, strain cot1, hits give low values 1.01 | S. cerevisiae deletion strains, locus YPL051W, strain arl3, hits give low values 0.991 | S. cerevisiae deletion strains, locus YPL055C, strain LGE1, hits give low values 0.97 | S. cerevisiae deletion strains, locus YPL078C, strain atp4, hits give low values 0.998 | S. cerevisiae deletion strains, locus YPL106C, strain sse1, hits give low values 0.993 | S. cerevisiae deletion strains, locus YPL240C, strain hsp82, hits give low values 0.99 | S. cerevisiae deletion strains, locus YPL241C, strain CIN2, hits give low values 0.999 | S. cerevisiae deletion strains, locus YPL256C, strain CLN2, hits give low values 1.09 | S. cerevisiae deletion strains, locus YPR119W, strain clb2, hits give low values 1 | S. cerevisiae deletion strains, locus YPR141C, strain kar3, hits give low values 1.01 | S. cerevisiae deletion strains, locus YPR163C, strain tif3, hits give low values 1 | S. cerevisiae deletion strains, locus YPR167C, strain met16, hits give low values 1.01 | S. cerevisiae deletion strains, strain wtn01, hits give low values 1.02 | S. cerevisiae strains, strain wild type, hits give low values 1.01
